This is an account of results in PubChem BioAssay AID651 (University of Pittsburgh Molecular Library Screening Center, 2007).

Screen size: about 1,000 compounds; about 390 (39%) were called active. Roughly 8% stayed inconclusive and do not appear here. Not all results are given here. Unmarked numbers belong to inactive results. Cut-off read from the data, not from the text of the source: active = inhibition above about 48%; inconclusive = no clear call, values can overlap the other calls; inactive = below that.

The target of this test is Gag-Pol polyprotein (Human immunodeficiency virus type 1 group M subtype B (isolate HXB2)) (UniProt P04585). Put plainly: HIV-1 RT RNase H inhibitors, retest, confirmation, biochemical (AID 651). The note with it: Recombinant RT RNase H, fluorescent RNA/DNA duplex cleavage; at 10 µM; hits give high values.
The inhibition is the relative decrease from the control value, in per cent. As to `COc1cc(C(=O)Nc2oc(-c3ccccc3)c(-c3ccccc3)c2C#N)cc(OC)c1OC`, the inhibition was 53.6% (active).
Under `CCc1c(C)[nH]c(=S)c(C#N)c1C` stands -2.67%; under `COc1ccc(Nc2oc(-c3ccccc3Cl)nc2C#N)cc1`, 3.03%; under `COc1ccc(OC)c(Nc2nc(-c3ccc(O)c(O)c3)cs2)c1`, 77.2% (active).
Under `CCC(C)Sc1nc2c(c(=O)[nH]c(=O)n2C)n1CC(O)COc1cccc2ccccc12` (stereo not given) stands 68.7% (active); under `Cc1ccc(-n2nc(-c3ccco3)cc2C(=O)NCc2cccnc2)cc1`, -3.12%; under `CC1CCc2c(sc(NC(=O)c3ccc(Cn4cc(Br)cn4)o3)c2C(N)=O)C1` (stereo not given), 59.9% (active).
As for `COc1ccc(N2C(=O)CN=C2Nc2cccc(C)c2C)cc1OC`, the figure is 42.9%.
Regarding `Fc1ccc(-c2nnc3sc(-c4ccc5c(c4)OCO5)nn23)cc1`, the inhibition was 94.9% (active).
As for `CC(C)CNC(=O)C1CCCN(S(=O)(=O)c2ccc(-n3cnnn3)cc2)C1` (stereo not given), the figure is 40.6%; as for `CC(C)C1N=C2c3ccccc3N=C(SCC(=O)c3ccc(O)c(O)c3)N2C1=O` (stereo not given), 64.7% (active).
Turning to `Cc1csc(NC(=O)NC2(C(F)(F)F)Oc3ccccc3O2)n1`, the inhibition is 33.8%.
In the case of `COc1ccc(CCn2c(=N)c(C(=O)NCc3ccco3)cc3c(=O)n4cccc(C)c4nc32)cc1`, the inhibition was 1.96%.
With `COC(=O)C1=C(C)NC2=C(C(=O)c3ccccc32)C1c1ccc(-c2ccc(C(=O)O)cc2)o1` (stereo not given), the inhibition is 5.29%.
Turning to `CCCc1nnc(NC(=O)CN2C(=O)c3ccccc3S2(=O)=O)s1`, the inhibition is 60.4% (active).
As for `O=C(Nc1nc(-c2ccncc2)cs1)C1COc2ccccc2O1` (stereo not given), the inhibition was 69.2% (active).
Under `NC(=O)Cn1c(=O)oc2ccccc21` stands 35.5%.
Take `CCC(C)(C)NC(=O)C(c1cccn1C)N(Cc1ccc(C)cc1)C(=O)Cn1nnc2ccccc21` (stereo not given): the inhibition was -5.01%.
As for `CN(c1ccccc1)c1ccc(/C=c2\s/c(=C(/C#N)C(=O)C(C)(C)C)n(Cc3ccco3)c2=O)cc1`, the figure is 50.5% (active); as for `COC(=O)Nc1nc2ccc(Sc3ccccc3)cc2[nH]1`, 33.9%; as for `CCOC(=O)N1CCN(CC(=O)c2ccc3c(c2)CCN3)CC1`, 15.5%.
Under `CCOC(=O)c1sc(=S)n2c1[nH]c(=O)c1ccc(C(=O)OC)cc12` stands 73.8% (active).
As for `Fc1ccc(-c2ccc(-c3nn4c(-c5ccco5)nnc4s3)o2)cc1`, the figure is 48.4% (active); as for `CCCCCn1c(SCCC(C)C)nc2c1c(=O)[nH]c(=O)n2C`, 17.3%.
For the molecule `CCCc1nc2ccccc2c(=O)n1/N=C/c1ccc(O)c(O)c1`, the inhibition is 74.1% (active).
As for `Nc1ccc(-c2nnc(-c3ccc(-c4ccccc4)cc3)o2)cc1`, the figure is 63.3% (active).
As for `CCCC(=O)N1CCc2[nH]c3ccccc3c2C1`, the figure is -2.83%; as for `Cc1nc(C)c(C(=O)Nc2cccc(C)c2C)o1`, 14.1%; as for `Clc1ccccc1CSc1nnc(-c2ccco2)c(-c2ccco2)n1`, 18.5%.
Turning to `CCCCOC(=O)CNc1nnc(SCC(=O)OCC)[nH]c1=O`, the inhibition was 43.7%.
Under `CCc1nnc(NC(=O)CSc2nnc(COc3ccc(C#N)cc3)n2-c2ccccc2)s1` stands 19.2%.
As for `CCOc1ccc2[nH]c(=O)c(CN(CCCO)C(C)=O)cc2c1`, the figure is 15.8%; as for `COc1ccc(Cc2nnc(NC(=O)Cc3cccs3)s2)cc1`, 22.2%.
As for `Cc1noc(C)c1CSc1nc2cc(S(=O)(=O)N3CCOCC3)ccc2o1`, the figure is 61% (active); as for `CCN(CC)c1ccc2oc(=O)c(C)nc2c1`, 0.308%; as for `Cc1ccc(-n2c(N)c(C(=O)N3CCOCC3)sc2=S)c(C)c1`, -4.07%.
For `Cc1ccnc(-n2sc3ccccc3c2=O)n1`, the inhibition was 60% (active).
Under `O=C(Nc1cc(N2CCOCC2)ncn1)NC1(C(F)(F)F)Oc2ccc(Cl)cc2O1` (stereo not given) stands -8.24%; under `c1ccc(Cc2nn3c(Cn4cnc5ccccc54)nnc3s2)cc1`, 59.7% (active).
As for `COc1cccc(-c2nnc(NC(=O)c3ccc(S(=O)(=O)N(CC(C)C)CC(C)C)cc3)o2)c1`, the figure is 74.9% (active).
Under `Cc1ccnc(N2CCCC(C(=O)Nc3cc(F)ccc3C)C2)n1` (stereo not given) stands 9.38%; under `COC(=O)N(c1ccc(OC)cc1)P1(=S)OCCC(C)O1` (stereo not given), 57.7% (active); under `CCC1=[N+]([O-])C(C)(/C(C)=N\O)N(O)C1(C)C` (stereo not given), 32%.
As to `c1ccc(CSc2nnc(-c3ccco3)c(-c3ccco3)n2)cc1`, the inhibition was 42.2%.
As for `Cc1ccc2c(c1)sc1ncc(NC(=O)c3ccccc3)c(=O)n12`, the figure is 46.4%.
Under `Cc1cc(C(F)(F)F)nn1-c1nc(-c2ccco2)cc(C(F)(F)F)n1` stands 38%.
Under `Cc1ccc2cccc(O)c2[n+]1[O-]` stands 43.9%.
In the case of `CCN(CC)S(=O)(=O)c1ccc2nc(COC(=O)c3n[nH]c4ccccc34)[nH]c2c1`, the inhibition was 29.7%.
As for `Cc1cccc(-n2c(N)c(C(=O)N3CCN(C)CC3)sc2=S)c1`, the figure is 67% (active).
As for `O=C(NCc1ccccn1)c1ccc2nc(-c3ccco3)c(-c3ccco3)nc2c1`, the figure is 2.46%.
